Assay results from the supplement of paper PMC10646978.
± gives the standard deviation.

Key:
Settings in all cases: modulator concentration 10 µM
[1] = tested on: RAW-Dual (murine macrophage reporter line); test: NF-kB reporter (SEAP) activity fold change vs agonist alone; higher = enhanced NF-kB activity
Procedure, shortened: (§1)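 RAW-Dual murine macrophage reporter cells were plated at 50 000 per well in 384-well plates, pin-transferred compound to 10 μM final, and pre-incubated for 1 hour at 37 °C before a PRR agonist was added and the cells incubated overnight. NF-κB activity was read from supernatant SEAP with QUANTI-Blue at 620 nm absorbance, and IRF activity from Lucia luciferase with QUANTI-Luc by luminescence. Each signal was expressed as fold change by dividing by the mean agonist-only control on the same plate. Two replicate plates were averaged, with errors obtained by propagation.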

[2] = tested on: RAW-Dual (murine macrophage reporter line); test: IRF reporter (Lucia luciferase) activity fold change vs agonist alone; higher = enhanced IRF activity
Procedure, shortened: as §1

[3] = tested on: RAW-Dual (murine macrophage reporter line); test: viability score (confluency relative to resting cells, overnight) (fraction); higher = more viable, active = viable (0.7 or more)
Procedure, shortened: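 Confluency was the readout: RAW-Dual macrophages were imaged with IncuCyte after an overnight exposure to compound at 10 μM final. IncuCyte software produced two masks over all imaged wells. The viability score expresses confluency against resting cells, and both masks had to exceed 70% of resting cells for a compound to meet the cutoff.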

[4] = agonist: CpG ODN 1826 0.5 ug/mL

## CN(C)CCC=C1c2ccccc2COc2ccccc21.Cl
[1]; [4]
  NF-kB reporter: 0.758 ± 0.18
[1]; agonist: LPS 0.1 ug/mL
  NF-kB reporter: 1.01 ± 0.054
[1]; agonist: MPLA […]
  NF-kB reporter: 1.06 ± 0.067
[2]; agonist: 3'3'-cGAMP 10 ug/mL
  IRF reporter: 0.576 ± 0.031
[2]; agonist: LPS 0.1 ug/mL
  IRF reporter: 1.22 ± 0.21
[2]; agonist: MPLA […]
  IRF reporter: 1.17 ± 0.2
[3]
  viability score: 0.978 (active)

## CCC(C)n1ncn(-c2ccc(N3CCN(c4ccc(OC[C@H]5CO[C@](Cn6cncn6)(c6ccc(Cl)cc6Cl)O5)cc4)CC3)cc2)c1=O (some centres not stated)
[1]; [4]
  NF-kB reporter: 1.57 ± 0.47
[1]; agonist: LPS 0.1 ug/mL
  NF-kB reporter: 1.04 ± 0.057
[1]; agonist: MPLA […]
  NF-kB reporter: 1.1 ± 0.089
[2]; agonist: 3'3'-cGAMP 10 ug/mL
  IRF reporter: 0.921 ± 0.044
[2]; agonist: LPS 0.1 ug/mL
  IRF reporter: 1.2 ± 0.14
[2]; agonist: MPLA […]
  IRF reporter: 1.32 ± 0.13
[3]
  viability score: 0.994 (active)

## N#Cc1nc(-c2ccc(COc3ccccc3)o2)oc1N1CCc2ccccc2C1
[1]; [4]
  NF-kB reporter: 0.987 ± 0.049
[1]; agonist: LPS 0.1 ug/mL
  NF-kB reporter: 1.13 ± 0.089
[1]; agonist: MPLA […]
  NF-kB reporter: 0.896 ± 0.05
[2]; agonist: 3'3'-cGAMP 10 ug/mL
  IRF reporter: 0.964 ± 0.078
[2]; agonist: LPS 0.1 ug/mL
  IRF reporter: 1 ± 0.16
[2]; agonist: MPLA […]
  IRF reporter: 0.989 ± 0.38
[3]
  viability score: 1.01 (active)

## OCC(O)CN1CCN(c2ccccc2)CC1 (configuration not stated)
[1]; [4]
  NF-kB reporter: 1.06 ± 0.091
[1]; agonist: LPS 0.1 ug/mL
  NF-kB reporter: 1.03 ± 0.12
[1]; agonist: MPLA […]
  NF-kB reporter: 1.02 ± 0.039
[2]; agonist: 3'3'-cGAMP 10 ug/mL
  IRF reporter: 1.03 ± 0.064
[2]; agonist: LPS 0.1 ug/mL
  IRF reporter: 0.991 ± 0.11
[2]; agonist: MPLA […]
  IRF reporter: 0.982 ± 0.17
[3]
  viability score: 0.996 (active)

## O=S(=O)(NCc1ccc(-c2cccnc2)nc1)c1ccc(OC(F)(F)F)cc1
[1]; [4]
  NF-kB reporter: 0.947 ± 0.068
[1]; agonist: LPS 0.1 ug/mL
  NF-kB reporter: 1.01 ± 0.091
[1]; agonist: MPLA […]
  NF-kB reporter: 0.873 ± 0.058
[2]; agonist: 3'3'-cGAMP 10 ug/mL
  IRF reporter: 0.961 ± 0.054
[2]; agonist: LPS 0.1 ug/mL
  IRF reporter: 1.09 ± 0.066
[2]; agonist: MPLA […]
  IRF reporter: 1.16 ± 0.11
[3]
  viability score: 1.01 (active)

## CC(=O)NNC(=O)c1ccncc1
[1]; [4]
  NF-kB reporter: 1.13 ± 0.089
[1]; agonist: LPS 0.1 ug/mL
  NF-kB reporter: 1.13 ± 0.074
[1]; agonist: MPLA […]
  NF-kB reporter: 1.03 ± 0.043
[2]; agonist: 3'3'-cGAMP 10 ug/mL
  IRF reporter: 1 ± 0.15
[2]; agonist: LPS 0.1 ug/mL
  IRF reporter: 1.07 ± 0.14
[2]; agonist: MPLA […]
  IRF reporter: 1.07 ± 0.26
[3]
  viability score: 0.996 (active)

## O=C(NCC1(O)CCc2ccccc2C1)c1cccc(C(F)(F)F)c1 (configuration not stated)
[1]; [4]
  NF-kB reporter: 0.848 ± 0.041
[1]; agonist: LPS 0.1 ug/mL
  NF-kB reporter: 0.939 ± 0.1
[1]; agonist: MPLA […]
  NF-kB reporter: 0.957 ± 0.054
[2]; agonist: 3'3'-cGAMP 10 ug/mL
  IRF reporter: 0.989 ± 0.045
[2]; agonist: LPS 0.1 ug/mL
  IRF reporter: 1.09 ± 0.26
[2]; agonist: MPLA […]
  IRF reporter: 1.12 ± 0.43
[3]
  viability score: 0.994 (active)

## CN1CCN(CC(=O)N2c3ccccc3C(=O)Nc3cccnc32)CC1.Cl.Cl
[1]; [4]
  NF-kB reporter: 1.49 ± 0.35
[1]; agonist: LPS 0.1 ug/mL
  NF-kB reporter: 1.03 ± 0.1
[1]; agonist: MPLA […]
  NF-kB reporter: 1.15 ± 0.077
[2]; agonist: 3'3'-cGAMP 10 ug/mL
  IRF reporter: 0.96 ± 0.036
[2]; agonist: LPS 0.1 ug/mL
  IRF reporter: 1.08 ± 0.12
[2]; agonist: MPLA […]
  IRF reporter: 1.06 ± 0.15
[3]
  viability score: 0.984 (active)

## CCc1cnn2c(NCc3ccc[n+]([O-])c3)cc(N3CCCC[C@H]3CCO)nc12
[1]; [4]
  NF-kB reporter: 0.338 ± 0.018
[1]; agonist: LPS 0.1 ug/mL
  NF-kB reporter: 0.0505 ± 0.0045
[1]; agonist: MPLA […]
  NF-kB reporter: 0.114 ± 0.0049
[2]; agonist: 3'3'-cGAMP 10 ug/mL
  IRF reporter: 0.0244 ± 0.0044
[2]; agonist: LPS 0.1 ug/mL
  IRF reporter: 0.0353 ± 0.0054
[2]; agonist: MPLA […]
  IRF reporter: 0.0374 ± 0.0047
[3]
  viability score: 0.0417 (inactive)

## CN(C)C(=O)COC(=O)Cc1ccc(OC(=O)c2ccc(NC(=N)N)cc2)cc1.CS(=O)(=O)O
[1]; [4]
  NF-kB reporter: 1.04 ± 0.045
[1]; agonist: LPS 0.1 ug/mL
  NF-kB reporter: 0.913 ± 0.083
[1]; agonist: MPLA […]
  NF-kB reporter: 1.01 ± 0.079
[2]; agonist: 3'3'-cGAMP 10 ug/mL
  IRF reporter: 1.07 ± 0.049
[2]; agonist: LPS 0.1 ug/mL
  IRF reporter: 1.21 ± 0.22
[2]; agonist: MPLA […]
  IRF reporter: 1.25 ± 0.4
[3]
  viability score: 0.829 (active)

## O=C(O)CCC(=O)O.O=C(O[C@H]1CN2CCC1CC2)N1CCc2ccccc2[C@@H]1c1ccccc1
[1]; [4]
  NF-kB reporter: 0.544 ± 0.087
[1]; agonist: LPS 0.1 ug/mL
  NF-kB reporter: 0.886 ± 0.046
[1]; agonist: MPLA […]
  NF-kB reporter: 1.07 ± 0.029
[2]; agonist: 3'3'-cGAMP 10 ug/mL
  IRF reporter: 0.921 ± 0.1
[2]; agonist: LPS 0.1 ug/mL
  IRF reporter: 1.05 ± 0.097
[2]; agonist: MPLA […]
  IRF reporter: 0.977 ± 0.11
[3]
  viability score: 0.992 (active)

## Cc1nc2n(c(=O)c1CCN1CCC(c3noc4cc(F)ccc34)CC1)CCCC2
[1]; [4]
  NF-kB reporter: 0.741 ± 0.18
[1]; agonist: LPS 0.1 ug/mL
  NF-kB reporter: 0.982 ± 0.09
[1]; agonist: MPLA […]
  NF-kB reporter: 0.915 ± 0.06
[2]; agonist: 3'3'-cGAMP 10 ug/mL
  IRF reporter: 0.891 ± 0.036
[2]; agonist: LPS 0.1 ug/mL
  IRF reporter: 1.13 ± 0.3
[2]; agonist: MPLA […]
  IRF reporter: 1.03 ± 0.13
[3]
  viability score: 1.01 (active)

## O=S(=O)(Cc1ccccc1)c1nc2ccccc2n1Cc1ccc(Cl)cc1
[1]; [4]
  NF-kB reporter: 0.661 ± 0.045
[1]; agonist: LPS 0.1 ug/mL
  NF-kB reporter: 1.1 ± 0.071
[1]; agonist: MPLA […]
  NF-kB reporter: 0.978 ± 0.057
[2]; agonist: 3'3'-cGAMP 10 ug/mL
  IRF reporter: 1.32 ± 0.059
[2]; agonist: LPS 0.1 ug/mL
  IRF reporter: 1.35 ± 0.092
[2]; agonist: MPLA […]
  IRF reporter: 1.36 ± 0.19
[3]
  viability score: 0.965 (active)

## CC(C)Oc1ccc(Br)cc1C=C(C#N)c1nn(CCO)c(N)c1C#N
[1]; [4]
  NF-kB reporter: 1.33 ± 0.11
[1]; agonist: LPS 0.1 ug/mL
  NF-kB reporter: 1.16 ± 0.066
[1]; agonist: MPLA […]
  NF-kB reporter: 1.11 ± 0.077
[2]; agonist: 3'3'-cGAMP 10 ug/mL
  IRF reporter: 0.91 ± 0.027
[2]; agonist: LPS 0.1 ug/mL
  IRF reporter: 1.2 ± 0.22
[2]; agonist: MPLA […]
  IRF reporter: 1.03 ± 0.18
[3]
  viability score: 1.01 (active)

## C=C1C(=O)OC2CC3(C)CCCC(C)C3=CC12 (configuration not stated)
[1]; [4]
  NF-kB reporter: 0.85 ± 0.054
[1]; agonist: LPS 0.1 ug/mL
  NF-kB reporter: 0.72 ± 0.068
[1]; agonist: MPLA […]
  NF-kB reporter: 0.685 ± 0.06
[2]; agonist: 3'3'-cGAMP 10 ug/mL
  IRF reporter: 0.0319 ± 0.0039
[2]; agonist: LPS 0.1 ug/mL
  IRF reporter: 0.738 ± 0.059
[2]; agonist: MPLA […]
  IRF reporter: 0.839 ± 0.15
[3]
  viability score: 0.73 (active)

## CCC(=O)Nc1ccc(C(=O)NN=Cc2ccc(C#N)cc2)cc1
[1]; [4]
  NF-kB reporter: 1.04 ± 0.094
[1]; agonist: LPS 0.1 ug/mL
  NF-kB reporter: 1.03 ± 0.081
[1]; agonist: MPLA […]
  NF-kB reporter: 0.913 ± 0.064
[2]; agonist: 3'3'-cGAMP 10 ug/mL
  IRF reporter: 0.972 ± 0.03
[2]; agonist: LPS 0.1 ug/mL
  IRF reporter: 1.53 ± 0.22
[2]; agonist: MPLA […]
  IRF reporter: 1.11 ± 0.23
[3]
  viability score: 1.01 (active)
